According to PubChem BioAssay (EPA / NIEHS):
More than one record can exist for a structure, and the calls need not agree. Calls of active or inactive are those of the source. The calls were made as follows: active = hit-call score of the fitted dose curve at least 0.9, where 1 is the maximum; inactive = score below 0.9.

test: CCTE_Shafer_MEA_dev_correlation_coefficient_mean: CCTE's Neural Network Formation Assay for Mean Correlation Coefficient, Shafer Lab (AID 2284093);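 as to AC50: well mean pairwise spike train correlation integrated as AUC over recording days 5 to 12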
Procedure: CCTE_Shafer_MEA_dev assay is conducted using Axion Biosystems 48 well microelectrode array (MEA) plates and Maestro recording system. Each well of the MEA plate contains a grid of 16 microelectrodes embedded in the culture surface. Electrically active cells, such as neurons, can be cultured over the electrodes, and electrical activity in these cells can be recorded extracellularly. The spontaneous firing of neurons is captured from each electrode on a microsecond timescale providing both temporally and spatially precise data. […] The CCTE_Shafer_MEA_dev assay uses primary cultures of rat cortical neurons. Recordings are made on days post-plating 5, 7, 9 and 12. As these cultures mature over time, neural networks develop functional activity and form cohesive networks in which electrical activity can be highly coordinated. CCTE_Shafer_MEA_dev_correlation_coefficient_mean is 1 of 19 assay components of the CCTE_Shafer_MEA_dev assay. It measures the correlation coefficent of spikes (action potential firings) between every pair of electrodes in a well during a recording in a microelectrode array (MEA) using Axion Biosystems Maestro 768 channel amplifier with the AxIS adaptive spike detector. The pairwise correlations are averaged across active electrodes to report a well-mean value. To collapse across multiple recordings made on days post-plating 5, 7, 9 and 12, the trapezoidal area-under-the-curve of the component is calculated.Data from the assay component CCTE_Shafer_MEA_dev_correlation_coefficient_mean was analyzed into 1 assay endpoint. This assay endpoint, CCTE_Shafer_MEA_dev_correlation_coefficient_mean, was analyzed in the negative analysis fitting direction relative to DMSO as the negative control and baseline of activity. Using a type of functional reporter, gain or loss-of-signal activity can be used to understand electrical activity.
On the day prior to culture, each well was coated thoroughly with 150 uL of 0.05% polyethyleneimine (PEI, Sigma Cat P3143) in 50 mM HEPES (Sigma Cat H7523) at a pH of 8. The plate was incubated at 37C for one hour. PEI was rinsed out with 500 uL of sterile water three times. Plates were stored at 4C until the day of culture. This culture was plated at a seeding density of 1.5 x 10^5 cells/well on a 48-well MEA plate, prepared as described above. Cells were administered via a 25 uL media/laminin ([…]; Sigma Cat L2020-1MG) drop directly onto the microelectrode array, as adding the cells with the laminin results in better attachment than pre-coating with laminin. After 2 hours, an additional 475 uL of cortical media was added and the cells returned to the incubator. Exposure starts at day 0 of plating and is continued over twelve days of network development until the experiment is terminated. Cells are fed with fresh medium on DIV 5 and 9, following the recordings on those days. The entire volume of media in the well is exchanged and any vehicle or compound treatment is renewed. Complete details are found in OP-NHEERL/ISTD/SBB/TJS/2015-03-r0 (available on request, email shafer.tim@epa.gov). Measurement of the electrical activity is non-invasive, and recordings can be made from the same plate over multiple different days of the culture. In cortical neurons, this allows for the measurement of extracellular action potentials over the period during which networks form in the MEA plate.

Which outcome does the source give for c1ccc2c(c1)ccc1cc3c(ccc4ccccc43)cc12 here?
Its outcome is “inactive”.

Which AC50 does the source give for N[C@H]1C(O)O[C@H](CO)[C@H](O)[C@@H]1O (stereo not given in full) here?
The AC50 was 25.4 µM (active).

Which AC50 does the source give for CN(C)c1ccc(C(=N)c2ccc(N(C)C)cc2)cc1 here?
Its AC50 is 1.71 µM (active).

With COC(F)(F)C(F)(C(F)(F)F)C(F)(F)F as the compound, how does the outcome read?
Its outcome is “inactive”.

Which AC50 does the source give for CC=CC(F)(F)C(F)(F)C(F)(F)F here?
The AC50 was 3.71 µM (active).

With CC1(C)S[C@@H]2[C@H](NC(=O)COc3ccccc3)C(=O)N2[C@H]1C(=O)O as the compound, how does the outcome read?
The outcome was “inactive”.

Which AC50 does the source give for Nc1ncn([C@@H]2O[C@H](CO)[C@@H](O)[C@H]2O)c(=O)n1 here?
Its AC50 is 2.91 µM (active).

And the outcome?
Its outcome is “inactive”.

Which outcome does the source give for CCOC(F)(F)C(F)(F)C(F)(F)C(F)(F)F here?
Its outcome is “inactive”.

Which outcome does the source give for FC(F)=C(F)OC(F)(F)C(F)(F)C(F)(F)F here?
The outcome was “inactive”.
